In the library only some 5.9% were active in any assay of this set; here they are far more common.
LANA-H2B inh – blocks KSHV LANA binding to histone H2A/H2B; Q9QR71; cell-free LANA-H2A/H2B peptide, fluorescence polarization; inhibition, % (concentration not given with the values); hit rate 0.6% among 320,000; AID 2629; in the data active = inhibition mostly above about 10%, no sharp cut-off; inactive = mostly below about 6.7%
rCAG binder – molecules binding r(CAG) RNA repeats | AID 651821 | r(CAG) RNA repeat, TO-PRO-1 dye displacement fluorescence | hit rate 1.3% among 370,000 | inhibition, % at 3 µM;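 active = inhibition above the plate cutoff, the mean of all test compounds on that plate plus 3 SD, cut at about 35% in these data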;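 note: 0% = DMSO alone and 100% = 100 µM mitoxantrone as full dye displacement; higher means more dye released from RNA so lower well fluorescence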
ABHD5-PLIN5 inh – inhibitors of human ABHD5-perilipin-5 interaction; Q00G26+Q8WTS1; Split G. princeps luciferase complementation, luminescence, 4 h; inhibition, % at 4 µM; hit rate 0.78% among 360,000; AID 602281;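 active = inhibition above the mean inhibition across every tested compound plus 3 SD, cut at about 22% in these data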;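 note: 0% = DMSO only wells and the 100% control is not disclosed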
ALR H2O2 inh – blocks human ALR sulfhydryl oxidase activity | P55789 | purified ALR, DTT oxidation, H2O2 HRP-luminol luminescence | inhibition, % (no concentration beside the values) | hit rate 3.8% among 290,000 | AID 485317;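 active = mean replicate inhibition above about 79%, with every replicate also reaching it, limit read from the data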
Rtt109 HAT inh – C. albicans Rtt109 histone acetyltransferase inhibition; Q5AAJ8; purified Rtt109/Vps75, ThioGlo CoA-SH fluorescence, 4 h; inhibition, % at 34.9 µM; hit rate 0.16% among 330,000; AID 540336;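 active = inhibition of at least 50% in every replicate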
PRMT1 inh – inhibitors of human PRMT1; recombinant PRMT1, activity-based probe fluorescence polarization; inhibition, % at 2.79 µM; Q99873; hit rate 1.3% among 370,000;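 active = inhibition above about 21% made by adding two undisclosed values, limit read from the data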
rCAG binder conf – r(CAG) RNA repeat binding, confirmation | shares compounds with rCAG binder | TO-PRO-1 dye displacement fluorescence | inhibition, % at 3 µM | hit rate 70% among 4,300;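 active = inhibition above a per-plate cutoff, the mean inhibition of sample wells plus 3 SD, cut at about 35% in these data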;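 note: loss of TO-PRO-1 fluorescence as compound displaces dye from 1x1 AA loop RNA; 0% = DMSO only wells and 100% = 100 µM mitoxantrone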
DNA CAG counter – counter-screen for rCAG RNA binders: DNA CAG dye complex inhibitors; shares compounds with rCAG binder; d(CAG) DNA oligo TO-PRO-1 dye displacement, fluorescence; inhibition, % at 3 µM; hit rate 94% among 4,300; AID 652068;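 active = inhibition above its plate's cutoff, the mean test-well inhibition plus 3 SD, cut at about 4.8% in these data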;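 note: 0% = DNA dye mix with DMSO and 100% = 100 µM mitoxantrone; hits displace the dye from DNA and so lower well fluorescence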
DNA CAG DR – disrupts DNA CAG TO-PRO-1 complex in dose response; shares compounds with rCAG binder; DNA CAG/GTC duplex TO-PRO-1 dye displacement fluorescence; IC50, µM; hit rate 20% among 250; AID 686960; in the data active = IC50 below about 10 µM
* marks the source's active call; other numbers are inactive results; i = inactive; u = inconclusive; x = not tested or not shown.

SMILES | LANA-H2B inh | rCAG binder | ABHD5-PLIN5 inh | ALR H2O2 inh | Rtt109 HAT inh | PRMT1 inh | rCAG binder conf | DNA CAG counter | others
COC(=O)c1ccc(C)c(NC(=O)CSc2nc3[nH]c(=O)cc(O)c3s2)c1 | x | 30 | -13 | 2 | 0 | 11 | x | x
Cc1cc(C)c2nc(N3C(=O)C(O)=C(C(=O)c4ccco4)C3c3cccc(O)c3)sc2c1 (stereo not drawn) | x | 85* | -11 | 99* | 7 | 14 | 81* | 49*
Cc1ccc(S(=O)(=O)/N=C2\C=C(NS(=O)(=O)c3ccccc3)C(=O)c3ccccc32)cc1 | x | 40* | -13 | x | u | -1 | 84* | 51*
C=CCSc1nnc(-c2ccccc2N=Cc2c(C)[nH]n(-c3ccccc3)c2=O)c(=O)[nH]1 | -2 | 41* | -2 | 97* | 9 | 1 | 33 | 9.6*
Oc1ccc(Br)c(CN2CCN(c3ncc(Cc4ccccc4)cn3)CC2)c1 | x | 5 | -15 | x | x | 4 | x | x
O=C1NC(c2cccc(C(F)(F)F)c2)c2c(-c3ccccc3)n[nH]c21 (stereo not drawn) | x | 2 | x | x | x | -1 | x | x
COc1ccc(C(=O)/C=C/c2ccc(O)cc2)c(O)c1C/C=C(\C)CCC=C(C)C | x | 69* | -11 | x | 19 | 5 | 65* | 28*
COc1ccc(/C=N/NC(=O)C(=O)NCC2CCCO2)cc1 (stereo not drawn) | 2 | -2 | 5 | -11 | -6 | 1 | x | x
S=c1[nH]nc(-c2cc(-c3ccccc3)n[nH]2)n1N=Cc1cccc(OCc2ccccc2)c1 | x | 77* | x | x | x | 9 | 63* | 32*
CCc1ccc(S(=O)(=O)Nc2ccc(-c3nc4cccnc4s3)cc2)s1 | -2 | 57* | -10 | -18 | -8 | -1 | 58* | 22*
CC(=O)c1ccc2c(c1)N(C)c1ccccc1S2 | -2 | 3 | 0 | x | 5 | 2 | x | x
O=C(Cc1ccc(NC(=O)C2CCN(C(=O)CCc3ccccc3)CC2)cc1)Nc1cccc(C(=O)N2CCCC2)c1 | x | 4 | x | x | x | -1 | x | x
COc1ccc(C)cc1N(CC(=O)NCCSCc1ccco1)S(=O)(=O)c1ccc(C)cc1 | -1 | -5 | -9 | x | 2 | -2 | x | x
COc1ccc(CN(C)S(=O)(=O)c2nnc(NC(=O)c3ccccc3OC)s2)cc1OC | 1 | 15 | 8 | -1 | 5 | -3 | x | x
O=S(=O)(Nc1ccc(-c2nc3cccnc3s2)cc1)c1cc(F)ccc1F | -2 | 45* | 0 | -6 | -5 | 1 | 35* | 9.2*
CSc1nnc(-c2ccccc2N=Cc2c(C)[nH]n(-c3ccc4ccccc4c3)c2=O)c(=O)[nH]1 | 3 | 68* | -5 | 7 | 14 | 0 | 71* | 32* | DNA CAG DR=9.2*
Cn1cccc1C(=O)NCCc1ccccc1 | 5 | 1 | 13 | -3 | x | 6 | x | x
Cn1c(=O)c2cc(S(=O)(=O)NCCC(=O)Nc3ccc(Cl)cc3)ccc2n(C)c1=O | 1 | 7 | 15 | x | 10 | 3 | x | x
CC(C)Cc1nn2c(N)c(/C=C3\C=Nc4ccccc43)c(=O)nc2s1 | 3 | 38* | -7 | -2 | -7 | -1 | 62* | 21*
COc1ccc(CN2C(=O)CCC2(C)c2nnnn2Cc2ccccc2)cc1 (stereo not drawn) | x | -1 | 5 | x | x | 4 | x | x
CCc1ccc(-c2n[nH]nc2C2=CC(=O)C[C@H](c3ccc(F)cc3)C2)cc1 | x | 37* | -3 | x | x | -2 | 42* | 11*
O=C(CSc1nnc(-c2cccs2)n1-c1ccccc1)Nc1ccccc1 | -1 | 2 | 0 | -4 | 2 | 0 | x | x
COCCCN1C(=O)[C@H](CC(=O)N2CCSCC2)[C@]2(C(=O)OC)CCCCC=C12 | x | 4 | x | x | x | 3 | x | x
